Bioassay records (PubChem)
Pf growth 48h = P. falciparum growth inhibition at 48 hours (one generation); P. falciparum luciferase growth in erythrocytes, 48 h; Potency, µM (titrated, usually from 28.7 µM), for inactives: at the top dose activity change, negative = inhibition, usual class: inhibitors; actives 5.9% (n = 310,000); also: potency is read from the fitted curve at half-maximal effect; % is scaled to controls: 0 for no effect and ±100 for the full control effect
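Firefly luciferase activity from engineered P. falciparum reports growth; inhibitors lower the luminescent signal. Cultures contained 2% hematocrit erythrocytes at 0.1% final parasitemia.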
HCMV inh = human cytomegalovirus inhibition. HFF cells, HCMV-luciferase reporter, 72 h; hits give low values. activity change, negative = inhibition, % at 57.5 µM. actives 4.5% (n = 410,000); in the data active = activity change below about -60%; inconclusive = no clear call, values can overlap the other calls; inactive = above about -39%; also: % is scaled to controls: 0 for no effect and ±100 for the full control effect
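Two-dose cell screen: HFF monolayers treated with compounds and infected with luciferase-expressing HCMV at 1 PFU/cell, 72 h at 37C, then lysed for luciferase measurement.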
Shiga toxin inh = blocks Shiga toxin action in Vero cells | Vero cells, Shiga toxin protein synthesis inhibition reporter | inhibition, % at 38.7 µM | actives 9.2% (n = 290,000); in the data active = inhibition mostly above about 28%, no sharp cut-off; inactive = mostly below about 43%; also: 0% is about no effect
Cycloheximide cs = counter-screen hit for Shiga toxin inhibitors, cycloheximide; cell reporter, cycloheximide protein synthesis inhibition counterscreen; max response, %; actives 12% (n = 300,000); AID 2314; in the data active = max response mostly above about 13%, no sharp cut-off; inactive = mostly below about 14%; also: read at 38.3 µM for the half of the compounds with a filed dose; 0% is about no effect
Pf growth 96h = inhibits malaria parasite growth, 96 h; P. falciparum luciferase reporter growth, 96 h; AID 504834; actives 6.9% (n = 320,000); Potency, µM (titrated, usually from 28.7 µM), without a hit: at the top dose activity change, negative = inhibition, hits mostly inhibitors; also: potency is read from the fitted curve at half-maximal effect; % is scaled to controls: 0 for no effect and ±100 for the full control effect
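96 h incubation, 37 C, 5% CO2, of luciferase-reporter P. falciparum-infected RBCs (2% hematocrit, 0.05% parasitemia final) with test compounds; endpoint luminescence.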
Active calls of the source: *; i = inactive; u = inconclusive; x = no result shown. An excerpt weighted towards active compounds, which were near 20% of everything screened. Unless noted, calls follow the shape of the dose curve; as a rule, active = well fitted inhibition curve with a large enough effect; inconclusive = small, poorly fitted or top-dose-only effect, or another doubt; inactive = no such curve, though single readings can be large or run the other way.

SMILES	Pf growth 48h	HCMV inh	Shiga toxin inh	Cycloheximide cs	Pf growth 96h
Cc1ccc(/C=N/Nc2ccc(F)cc2)s1	u	49.8	67.6*	23.1*	u
O=C(CC(Nc1cccc(Cl)c1Cl)C(=O)O)c1ccccc1 (configuration not stated)	39.6%	4.3	102.4*	56.6*	-8.9%
COc1ccc(S(=O)(=O)N/N=C(/C)c2ccc(C)o2)cc1	x	-4.0	x	x	x
Cc1ccc2nc(-c3ccc(Cl)c(NC(=O)c4cccnc4)c3)oc2c1	x	1.5	x	x	x
COc1ccc(C(=O)NNC(=S)NC(=O)c2cccs2)cc1	-29.5%	85.2	-5.8	-1.7	55.7%
Cc1ccn2cc(-c3cccc(NC(=O)c4ccccc4)c3)nc2c1	31.7%	23.4	44.0*	59.9*	66.5%
COc1ccccc1NS(=O)(=O)c1cc(NC(=O)Nc2ccccc2)ccc1N1CCCCC1	2.62µM*	-23.9	16.7	5.6	1.47µM*
CCOC(=O)N1CCN(C(=O)c2ccc3c(c2)N(Cc2ccccc2)CCS3)CC1	u	u	-0.9	-3.3	11.7µM*
C[N+]12CCCCC1C(COC(=O)c1ccc3c(c1)OCO3)CCC2 (configuration not stated)	9.28µM*	3.9	5.1	-1.7	x
CN(C)c1ccc(C(=O)N2CCCC2)cc1	43.3%	58.8	4.1	9.8	11.7µM*
O=C(CSc1ccc2c(c1)OCCO2)Nc1cccnc1	48.8%	4.9	21.7	1.5	u
CCC(=O)N1CCN(c2ccc(NC(=O)c3ccco3)cc2)CC1	72.8%	76.3	31.1*	27.7*	-7.2%
O=C(Cc1ccc(Cl)cc1)Nc1cccnc1Cl	x	-30.9	x	x	x
COc1ccc(NC(=O)c2ncn(-c3ccccc3)n2)cc1Cl	x	71.8	x	x	x
O=C(COc1ccc(Br)cc1)Nc1ccc2oc(=O)ccc2c1	-7.6%	u	-11.2	-2.6	51.7%
CN1c2ccc([N+](=O)[O-])cc2CC2(C(=O)NC(=O)N(c3ccccc3)C2=O)C1c1ccccc1 (configuration not stated)	3.29µM*	-16.5	-4.9	-4.9	2.94µM*
COC(=O)c1ccc(NC(=O)CSc2nc3ccc(OC)cc3[nH]2)cc1	x	4.6	x	x	x
Cn1c(SCc2cc(=O)c3cc(Cl)ccc3[nH]2)nnc1-c1ccccc1	x	-34.7	x	x	x
Cc1cc(NC(=O)CSc2nnc(-c3ccccc3F)n2C)no1	-2.7%	-22.5	x	x	-30.0%
CCOC(=O)C1CCCN(Cc2cc(=O)oc3cc(C)c(C)cc23)C1 (configuration not stated)	-26.5%	u	28.2	37.0*	22.7%
C#C[C@]1(O)CC[C@@H]2[C@H]3CCC4=CC(=O)CC[C@H]4[C@H]3C(=C)C[C@@]21CC	-49.0%	x	x	x	-89.1%
COc1cccc2cc(C(=O)N3CCc4ccccc43)c(=O)oc12	49.9%	-71.4*	27.4	-2.1	-1.5%
Cc1nn(C)c2c1c(C(F)(F)F)cc(=O)n2C(C)C(=O)NCCC(C)C (configuration not stated)	x	-18.0	x	x	x
CS(=O)(=O)Nc1ccc(C2=NN(C(=O)CCCC(=O)O)C(c3cccs3)C2)cc1 (configuration not stated)	-16.0%	-84.3*	-2.3	2.9	1.85µM*
CC(C)C(=O)O/N=C(\N)c1ccc(Oc2ccc(Cl)cc2)c([N+](=O)[O-])c1	8.1%	23.7	35.9*	22.7*	4.7%
SMILES	Pf growth 48h	HCMV inh	Shiga toxin inh	Cycloheximide cs	Pf growth 96h
O=C(NCc1ccccc1)c1onc(CSc2ccc(F)c(F)c2)c1C(=O)NCc1ccccc1	x	-11.2	x	x	x
Cc1ccc(NC(=O)COc2ccc(Br)cc2C)cc1	40.7%	-39.4	91.2*	69.8*	-18.5%
Brc1ccc(N=Cc2ccccn2)cc1	27.9%	22.1	54.4*	22.1*	20.1%
Nc1[nH]c(C(=O)c2ccccc2)c(-c2cccnc2)c1C(=O)c1ccccc1	x	-2.9	x	x	x
COC(=O)c1ccc2nc(NC(=O)C(C)(C)C)sc2c1	64.0%	-62.8*	-7.3	-6.8	124.3%
COc1ccc(C2CC(c3cccs3)=NN2c2nc(-c3ccccc3)cs2)cc1OC (configuration not stated)	u	-8.9	2.5	35.7	u
CCOC(=O)C1=C(CN2CCSCC2)NC(=O)NC1c1cc(C)ccc1C (configuration not stated)	11.7µM*	-11.2	-1.6	-3.0	-1.4%
NC(=O)c1cccnc1Nc1ccccc1F	68.2%	42.8	28.0*	28.9*	103.3%
CNC(=O)c1ccc(-c2nc(-c3ccccc3)cs2)cc1	49.6%	6.0	43.1*	32.5*	91.0%
CCOc1ccc(-c2cc3c(=O)n(CC(=O)NCc4ccccc4)ccn3n2)cc1	x	53.6	x	x	x
